Experimental data as given in PubChem BioAssay (Tox21).
Results filed as inconclusive are left out. Entries that show only a call come without a potency. Activity calls are given as the source filed them. Calls follow the shape of the full dose curve.

Experiment: Nuclear factor erythroid 2-related factor 2/antioxidant responsive element (Nrf2/ARE) small molecule agonists: luciferase reporter gene qHTS assay in human keratinocytes (AID 1919969); also: nearly all actives have a fitted effect of over 35% in size
Conditions: KeratinoSens HaCaT ARE-luciferase, luminescence, 24 h; series mostly up to 92.4 µM
Text: National Center for Advancing Translational Sciences [NCATS]
Division of Preclinical Innovation [DPI]
U.S. Environmental Protection Agency [EPA]
National Institutes of Environmental Health Sciences [NIEHS]
National Toxicology Program [NTP]
U.S. Food and Drug Administration [FDA]
Oxidative stress has been implicated in the pathogenesis of a variety of diseases ranging from cancer to neurodegeneration. The antioxidant response element (ARE) signaling pathway plays an important role in the amelioration of oxidative stress. The KeratinoSens (Givaudan, Switzerland) is an in vitro test method which quantifies luciferase induction as a measure of activation of Keap1-Nrf2-antioxidationt/electrophile response element (ARE) dependant pathway in HaCaT human keratinocytes stably transfected with a selectable plasmid. The KeratinoSens assay is a cell-based assay with a reporter cell line to detect potential skin sensitizers by their ability to induce the Nrf2/ARE-response. The activation of the report gene under culture conditions can be detected by ONE-Glo Luciferase Assay System (Promega, Madison, WI). This cell line has been used to screen the Tox21 10K compound library to identify agonists that induce oxidative stress. The cytotoxicity of the Tox21 compound library against the KS-ARE cell line was tested in parallel by measuring the cell viability using CellTiter- Fluor assay system (Promega, Madison, WI) in the same wells.
HaCaT derived cell line KeratinoSens were dispensed at 1,500 cells/5uL/well in 1536-well white wall/solid bottom plates using a Multidrop Combi (ThermoFisher Scientific, Waltham, MA) dispenser. After the assay plates were incubated at 37 C/5% CO2 for 5 h, 23 nL of compounds dissolved in DMSO, positive controls or DMSO only was transferred to the assay plate by a pintool workstation (Kalypsys, San Diego, CA). The plates were incubated at 37 C/5% CO2 for 23 h, followed by addition of 1uL/well of CellTiter-Fluor reagent into the assay plates using a Flying Reagent Dispenser (Aurora Discovery, San Diego, CA) for cell viability readout that measures cytotoxicity. After 1 h incubation at 37 C/5% CO2 the fluorescence intensity was measured using a ViewLux (PerkinElmer, Shelton, CT) plate reader. Then 4uL/well of One-Glo were added using a Flying Reagent Dispenser. After the plates were incubated at room temperature for 30 min, the luminescence intensity in the assay plates was measured using ViewLux plate reader.
Potency is read from the fitted curve at half-maximal effect.

Question: With `N#C/C(N)=C(/N)C#N` as the compound, how does the Potency read?
Answer: inactive

Question: Which Potency does the source give for `Cc1ccc(C)c2ccccc12` here?
Answer: inactive

Question: With `Nc1ccc(N=Nc2ccccc2)cc1` as the compound, how does the Potency read?
Answer: 10.9 µM (active)

Question: With `CC(C)[C@H](C(=O)OC(C#N)c1cccc(Oc2ccccc2)c1)c1ccc(OC(F)F)cc1` (stereo not given in full) as the compound, how does the Potency read?
Answer: inactive

Question: With `CCOP(=O)(OCC)Oc1nc(Cl)c(Cl)cc1Cl` as the compound, how does the Potency read?
Answer: inactive

Question: With `CCN(CC)C(=S)[S-].CCN(CC)C(=S)[S-].[Zn+2]` as the compound, how does the Potency read?
Answer: 2.41 µM (active)

Question: With `CCOP(=O)(OCC)Oc1cc(C)nc(C(C)C)n1` as the compound, how does the Potency read?
Answer: inactive

Question: For `II`, which Potency is on record?
Answer: inactive

Question: For `O=c1ssc(Cl)c1Cl`, which Potency is on record?
Answer: 24.3 µM (active)

Question: With `CCN(CC)CCOC(=O)C(C)(c1ccccc1)c1ccccc1` as the compound, how does the Potency read?
Answer: inactive

Question: Which Potency does the source give for `CNC(=O)Oc1cc(C)cc(C(C)C)c1` here?
Answer: inactive

Question: With `Cc1ncsc1CCCl` as the compound, how does the Potency read?
Answer: inactive

Question: Which Potency does the source give for `N#CC(C#N)=C(C#N)C#N` here?
Answer: inactive

Question: For `COc1cc(CC(C)N)cc2c1OCO2` (stereo not given), which Potency is on record?
Answer: inactive

Question: With `C[CH2][Hg][N]1C(=O)C2C(C1=O)C1(Cl)C(Cl)=C(Cl)C2(Cl)C1(Cl)Cl` (stereo not given) as the compound, how does the Potency read?
Answer: 2.91 µM (active)

Question: With `CN1CCc2cc3c(cc2C1O)OCO3` (stereo not given) as the compound, how does the Potency read?
Answer: 54.8 µM (active)

Question: With `CC(C)N(CCC(C(N)=O)(c1ccccc1)c1ccccn1)C(C)C` (stereo not given) as the compound, how does the Potency read?
Answer: inactive

Question: With `CC(C)(c1ccccc1)c1ccc(O)cc1` as the compound, how does the Potency read?
Answer: inactive

Question: Which Potency does the source give for `CC(=O)Nc1cc([As](=O)(O)O)ccc1O` here?
Answer: inactive

Question: For `CC(N)=S`, which Potency is on record?
Answer: inactive

Question: With `CCC1(C2=NCCN2)Cc2ccccc2O1` (stereo not given) as the compound, how does the Potency read?
Answer: inactive

Question: For `CCS(=O)(=O)C(C)(C)S(=O)(=O)CC`, which Potency is on record?
Answer: inactive

Question: Which Potency does the source give for `C[C@H](N)[C@H](O)c1ccc(O)c(O)c1` here?
Answer: inactive

Question: With `CC(C)CC(C)N` (stereo not given) as the compound, how does the Potency read?
Answer: inactive

Question: For `O=S1(=O)OC(c2cc(Br)c(O)c(Br)c2)(c2cc(Br)c(O)c(Br)c2)c2ccccc21`, which Potency is on record?
Answer: inactive

Question: With `O=C1C(=O)c2cccc3cccc1c23` as the compound, how does the Potency read?
Answer: 27.3 µM (active)

Question: For `C=CCOC(C)=O`, which Potency is on record?
Answer: inactive

Question: With `COC(=O)C1(O)c2ccccc2-c2ccccc21` as the compound, how does the Potency read?
Answer: inactive

Question: Which Potency does the source give for `COC(=O)C(C)N(C(=O)Cc1ccccc1)c1c(C)cccc1C` (stereo not given) here?
Answer: inactive

Question: For `CSc1nc(N=[N+]=[N-])nc(NC(C)C)n1`, which Potency is on record?
Answer: inactive

Question: Which Potency does the source give for `CS(=O)(=O)c1cc(C(F)(F)F)ccc1C(=O)c1cnoc1C1CC1` here?
Answer: inactive

Question: For `O=NN(CCO)CCO`, which Potency is on record?
Answer: inactive

Question: Which Potency does the source give for `CC(=O)CN(CC(C)=O)N=O` here?
Answer: inactive

Question: For `[As]#[In]`, which Potency is on record?
Answer: inactive

Question: With `CCOC(=O)CCl` as the compound, how does the Potency read?
Answer: inactive

Question: For `CCCCOC(=O)c1ccccc1N`, which Potency is on record?
Answer: inactive

Question: With `O=C(NC(=O)c1cc(F)c(F)cc1Cl)Nc1cc(F)ccc1N1CCC(C(=O)O)CC1` as the compound, how does the Potency read?
Answer: inactive

Question: Which Potency does the source give for `CCOC(=O)C(Cl)C(C)=O` (stereo not given) here?
Answer: inactive

Question: For `CC(O)CCl` (stereo not given), which Potency is on record?
Answer: inactive

Question: With `CCCCCCCCCCCCCN1CC(C)OC(C)C1` (stereo not given) as the compound, how does the Potency read?
Answer: inactive
